Records with an inconclusive call do not appear. Activity calls are given as the source filed them. The call rests on the fitted dose curve; in most records, active means well fitted inhibition curve with a large enough effect; inconclusive means small, poorly fitted or top-dose-only effect, or effect the other way; inactive means flat fitted curve, though single readings scatter.
assay: qHTS for Inhibitors of Plasmodium falciparum (GB4) proliferation (AID 504315); further: nearly all actives have a fitted effect of over 50% in size;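 on activity change, negative = inhibition: 0% = DMSO vehicle and -100% = 0.29 µM artemisinin control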; details: P. falciparum GB4 in erythrocytes, SYBR Green DNA, 72 h; series mostly up to 6.7 µM; activity change, negative = inhibition: at the top concentration
From the text: Plasmodium falciparum is a virulent malarial parasite that kills 1-2 million people worldwide each year. Malaria not only inflicts tremendous suffering and morbidity on the human population, but has dramatically influenced the course of civilization with profound sociological and economic implications (Shah, S. 2010). Transmitted by mosquitoes, the sporozoite form of the parasite enters the blood stream to infect hepatocytes, where they become merozoites that infect red blood cells (erythrocytes). Within erythrocytes, merozoites begin a […] cycle of growth and division, after which the parasite is released to infect new red blood cells. Gametocytes, which form within erythrocytes as well, circulate in the bloodstream and are ingested by the mosquito, thereby completing the life cycle (see CDC website). To profile malarial lines for differential chemical responses and to identify inhibitors of malarial growth, an assay that measures P. falciparum growth and replication within erythrocytes was employed. This assay uses a DNA binding fluorescent dye (SYBR Green) to detect parasite DNA following cell lysis. Because mature erythrocytes lack DNA, only Plasmodium-derived DNA is detected. The P. falciparum line cp250, derived from a malarial isolate from Cambodia, (Mu, J., et al. 2010) was added to the panel of lines, Dd2, HB3, 7G8 and GB4 in this study. Laboratory of Assay Development and Screening Technology [ADST] and NIH Chemical Genomics Center [NCGC] Boston University, Chemistry Department, Center for Chemical Methodology and Library Development [CMLD-BU] NIH National Institute of Allergy and Infectious Diseases [NIAID]
ADST Assay Protocol Summary: The 1536-well SYBR Green viability assay was based on the method of Bennett et al (2004) and described previously in 1536-well format (Yuan J., et al. 2009). For screening 3 ul culture medium was dispensed into 1536 well black clear bottom plates (Aurora Biotechnologies) using a Multidrop Combi (Thermo Fisher Scientific Inc.), 23 nL compounds in DMSO were added by a pin transfer (Cleveland, P.H. and Koutz, P.J, 2005) using a pin tool-based delivery system (Kalypsys), and 5 ul of erythrocytes infected with P. falciparum one of five lines (cp250, Dd2, HB3, 7G8 or GB4, 0.3% parasitemia, 2.5% hematocrit final concentration) were added. The plates were incubated at 37C in a humidified incubator in 5% CO2 for 72 h, and 2 ul lysis buffer (20 mM Tris HCl, 10 mM EDTA, 0.16% saponin, 1.6% triton X, 10X SYBR Green I (supplied as 10,000X final concentration by Invitrogen) was added to each well. The plates were mixed for 25 sec with gentle shaking and incubated overnight at room temperature in the dark. The following morning, fluorescence intensity at 485(14) nm excitation and 535(25) nm emission wavelengths was measured on an EnVision (Perkin Elmer) plate reader. Plate reads were normalized relative to the control inhibitor (0.29 uM artemisinin) and vehicle (DMSO) wells present on each plate and then corrected by an algorithm using vehicle-only control plates at the beginning and end of the compound plate stack. References Shah, S. (2010). The Fever: how malaria has ruled humankind for 500,000 years. New York, Sarah Crichton Books. CDC web site, http://www.cdc.gov/malaria/about/biology/index.html Mu, J., Myers, R.A., Jiang, H., Liu, S., Ricklefs, S., Waisberg, M., Chotivanich, K., Wilairatana, P., Krudsood, S., White, N.J., et Plasmodium falciparum genome-wide scans for positive selection, recombination hot spots and resistance to antimalarial drugs Nature Genetics 2010, 42, pp 268-271 Bennett TN, Paguio, M., Gligorijevic, B., Seudieu, C., Kosar, A. D., Davidson, E., and Roepe, P. D. Novel, rapid, and inexpensive cell-based quantification of antimalarial drug efficacy Antimicrobial Agents Chemother. 2004, 48(5): pp 1807-10 Yuan J, Johnson RL, Huang RL, Wichterman J, Jiang HY, Hayton K, Fidock DA, Wellems TE, Inglese J, Austin CP, Su XZ. […]
Potency means the concentration at half of the fitted maximal effect.

SMILES	Potency	activity change, negative = inhibition
C=CC1=C2C=C(C3CC3)N(CC(C)C)C=C2C(=O)C(C)(OC(=O)c2ccco2)C1=O (stereo not given)	inactive	
CCCCCCCC1=CC2=CC(=O)C(C)(O)C(=O)C2=CN1CCCC (stereo not given)		9.92% (inactive)
C=C(C[C@]1(C(=O)OC)C[C@]2(CC=C(C)C)C(=O)C(C(=O)CC(C)C)=C(O)[C@@](CC=C(C)C)(C1)C2=O)C(=O)OC		0.768% (inactive)
C=CCCC1(C(=O)c2ccccc2)C(=O)C(CC=C(C)C)=C(OC)C(CC=C(C)C)(CCC=C(C)C)C1=O (stereo not given)	1690 nM (active)	
CC1(C)OCC([C@H](O)C2=CCCCC2=O)CO1		-12.3% (inactive)
COC(=O)C1=C(C)N(Cc2ccccc2)C(=NCC2CC2)NC1c1ccccc1 (stereo not given)	1690 nM (active)	
C=C(C(=O)OCC)C(=O)c1ccccc1		7.66% (inactive)
COc1ccc(COC(=O)NN=C2C[C@@H](O)[C@@H](O)[C@@H]3[C@H]4C(=O)N(C[C@@H]5CCCO5)C(=O)[C@@H]4CC[C@@H]23)cc1		11.1% (inactive)
COCCN1C(=O)N[C@@H](c2ccccc2)[C@H](C(C)=O)[C@H]1C	inactive	
CCN1C(=O)[C@@H]2[C@H]3[C@H](O)[C@H](O)CC(=NNC(=O)OCc4ccccc4)[C@@H]3CC[C@H]2C1=O		12.2% (inactive)
CCC(=O)OC1(C)C(=O)C=C2C=C(c3ccsc3)OC=C2C1=O (stereo not given)		3.02% (inactive)
CC=COC(=O)N[C@@H](c1ccccc1)[C@]1(C(=O)OC)CCCC1=O		9.03% (inactive)
CC(C)=CCCC(C)=CCN1C(=O)[C@]2(O[C@H](COc3ccccc3)CC3=CCCC32)c2c(Br)cccc21 (stereo not given in full)	1510 nM (active)	
CCOC(=O)CN1C(=O)[C@]2(OCCC=C[C@@H]2C)c2ccccc21		-7.12% (inactive)
CC(=O)OC[C@H]1O[C@H](CC=NO[C@H](C)CN2CCCCc3nc(C)c(C)cc32)C=C[C@@H]1OC(C)=O		0.213% (inactive)
C=CCOC(=O)C(C(C)=O)[C@@H](NC(=O)OC)c1cccc(C)c1 (stereo not given in full)		13.2% (inactive)
COc1cccc2c1[C@H](C=Cc1ccccc1)[C@@H]([C@H](O)CN=[N+]=[N-])OC2		-16.4% (inactive)
CCOC(=O)CN1C(=O)N[C@@H](CCc2ccccc2)[C@H](C(=O)OC)[C@H]1C	inactive	
C[C@H]1Cc2c(-c3ccccc3)nc3c(c2CO1)CN(C(=O)Nc1cccc(C#N)c1)CC3		-2.4% (inactive)
CC(C)C(=O)NC(=O)[C@@H]1CCCN1C(=O)C=Cc1ccccc1		7.3% (inactive)

SMILES	Potency	activity change, negative = inhibition
CCN1C(=O)NC(c2cccs2)C(C(C)=O)=C1C (stereo not given)		3.3% (inactive)
C[C@@H]1C=CCC(=O)N[C@@H](c2ccccc2)[C@H](C)C=CCC(=O)N[C@@H]1c1ccccc1		-13.3% (inactive)
C=CCN1C(=O)[C@]2(OCCC=C[C@H]2C)c2ccccc21		12.9% (inactive)
COC(=O)C(C(=O)OC)C1c2ccccc2C=C(C2CC2)N1C(=O)OC (stereo not given)	inactive	
C[C@@H]1C=CCCO[C@]12C(=O)N(Cc1ccc(Br)cc1)c1ccccc12		6.58% (inactive)
O=P1(O)Oc2c(-c3ccccc3)cc3ccccc3c2-c2c(c(-c3ccccc3)cc3ccccc23)O1		-3.16% (inactive)
COC(=O)N[C@@H](c1ccc2ccccc2c1)C(C(C)=O)C(=O)OC (stereo not given in full)		1.07% (inactive)
CC1(OC(=O)c2cccs2)C(=O)C=C2C=C(c3ccsc3)OC=C2C1=O (stereo not given)		2.22% (inactive)
C=CCOC(=O)C(C(C)=O)[C@@H](NC(=O)OC)c1cccc(F)c1 (stereo not given in full)		8.75% (inactive)
C=CC1=C2C=C(C3CC3)N(CCN3CCOCC3)C=C2C(=O)C(C)(OC(=O)c2ccco2)C1=O (stereo not given)	inactive	
CC(CCC(=O)OC[C@H]1O[C@H](C#Cc2ccccc2)C=C[C@H]1Oc1ccc(C)cc1)=NO[C@H](C)c1cn([C@@H]2COC[C@@H]2O)nn1		-7.13% (inactive)
O=C(C=Cc1cccc([N+](=O)[O-])c1)c1ccccc1		5.53% (inactive)
C=CCN1C(=O)CC[C@@]23C1=NC(C(=O)OC)=C(C(=O)OC)[C@@H]2N(CC=C)c1ccccc13		3.37% (inactive)
COc1ccc2c(c1)O[C@@H](c1ccc3c(c1)OCO3)[C@H](OC(=O)Nc1ccc(OC(F)F)cc1)C2=O		3.12% (inactive)
CCOC(=O)C1=CN(CCNC(=O)OC(C)(C)C)C(=O)NC1c1ccccc1 (stereo not given)		-1.62% (inactive)
COc1cccc([C@H]2Oc3ccc(OC)cc3C(=NO[C@@H](C)c3cn([C@H](CO)Cc4ccccc4)nn3)[C@H]2O)c1		6.33% (inactive)
O=C(C=Cc1ccccc1)N1CCC[C@H]1CO		5.45% (inactive)
CCN1C(=O)N[C@@H](c2ccccc2)[C@H](C(=O)OC)[C@H]1C	inactive	
CC(C)=CCCC(C)=CCON=C1C[C@@H](O)[C@@H](O)[C@@H]2[C@H]3C(=O)N(Cc4ccc5c(c4)OCO5)C(=O)[C@@H]3CC[C@H]12		-2.29% (inactive)
COCC=CC1=CC2=CC(=O)C(C)(OC(=O)c3cnc4ccccc4n3)C(=O)C2=CN1Cc1ccc(OC)cc1 (stereo not given)		3.46% (inactive)
